Consider 16 molecules from PubChem BioAssay.

Activity calls are given as the source filed them.

The nature of experiment [1]: compound effects on lung adenocarcinoma cell viability – A549, calcein-AM fluorescence, 48 h, basal, profiling panel (AID 1162). Conditions: higher = more signal.
A short description of experiment [2]: compound effects on differentiated 3T3-L1 adipocyte viability – cell-based, 3T3-L1 adipocytes, calcein-AM fluorescence, 48 h, basal, profiling panel (AID 1163). The following applies: 3T3-L1 adipocytes viability, higher = more signal.
Experiment [3] in a line: compound effects on hepatocellular carcinoma cell viability – HepG2, calcein-AM fluorescence, 48 h, basal, profiling panel (AID 1164). Conditions: higher = more signal.
Experiment [4] in a line: compound effects on multiple myeloma cell viability – MM1S, calcein-AM fluorescence, 48 h, basal, profiling panel (AID 1165). Conditions: higher = more signal.
Experiment [5] in a line: calcein-AM signal in unstimulated myeloma cells – cell-based, calcein-AM fluorescence, 48 h, PK04 Diversity Set, profiling panel (AID 1166).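 Note: cells grown under basal conditions without added stimulus.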 The following applies: RPMI8226 myeloma viability, higher = more signal.
Experiment [6] can be described thus: JC-1 mitochondrial signal, unstimulated HepG2 cells – cell-based, JC-1 fluorescence, 24 h, 100 nL compound, profiling panel (AID 1167). Conditions: HepG2 mitochondrial potential, higher = more signal.
Experiment [7] is described as follows: JC-1 mitochondrial signal, unstimulated adipocytes – cell-based, JC-1 fluorescence, 3T3-L1 adipocytes, 24 h, 100 nL compound, profiling panel (AID 1168). Conditions: JC-1 mitochondrial fluorescence, higher = more signal, called active from +8 up or from −8 down.
Experiment [8] in a line: JC-1 mitochondrial signal, unstimulated myeloma cells – cell-based, JC-1 fluorescence, RPMI8226, 24 h, 100 nL compound, profiling panel (AID 1169). The following applies: JC-1 mitochondrial potential fluorescence, higher = more signal.
The nature of experiment [9]: JC-1 mitochondrial signal, unstimulated MM1S myeloma – cell-based, JC-1 fluorescence, 24 h, 100 nL compound, profiling panel (AID 1170). Conditions: MM1S mitochondrial potential, higher = more signal.
Experiment [10] can be described thus: resazurin metabolic signal in A549 cells – cell-based, resazurin fluorescence, 24 h, PK04 Diversity Set, profiling panel (AID 1171). Conditions: A549 viability, higher = more signal, called active from +8 up or from −8 down. Background: Resazurin is reduced to fluorescent resorufin, in cell work by metabolically active cells.
Note: test concentration not given here.

As to `CC(C)NC(=O)[C@@]1(c2ccc([N+](=O)[O-])cc2)CC(=O)N(C(C)C)[C@@H]1c1ccc(CO)cc1`, the z-score in experiment [1] was 1.19; in experiment [2] it was 0.63; in [3] it was 0.959; in experiment [4], 0.385; in experiment [5] it was 1.38; in [6], 0.763. For the same molecule, the z-score was 0.481 (inactive) in [7], -1.03 in experiment [8], -0.228 in experiment [9] and -1.1 (inactive) in experiment [10].
For `CO[C@H]1O[C@H](CO)[C@@H](OC(=O)Nc2ccc3c(c2)OCO3)[C@H](OC(=O)Nc2ccc3c(c2)OCO3)[C@H]1OC(=O)Nc1ccc2c(c1)OCO2`, the z-score in experiment [1] is -0.689; in [2], -0.121; in experiment [3] it was -1.09; in experiment [4], -1.57; in [5] it was -0.566; in [6], 0.328. Further, the z-score in experiment [7] was 0.374 (inactive); in experiment [8] it was 0.0119; in experiment [9], 0.961; in experiment [10] it was 0.38 (inactive).
As to `COCCOC(=O)N1C(=O)[C@@]2(c3cc(C#CCCO)ccc31)[C@H](C(=O)NC[C@H](O)c1ccccc1)[C@H]1C(=O)O[C@H](c3ccccc3)[C@H](c3ccccc3)N1[C@@H]2c1ccc(OCCO)cc1`, the z-score in experiment [1] was -0.339; in experiment [2], 1.22; in experiment [3], -0.981; in [4] it was -0.97; in experiment [5], -0.304; in experiment [6], -1.25. The z-score in experiment [7] is 0.623 (inactive); in experiment [8] it was -0.8; in experiment [9] it was -0.904; in [10], 1.21 (inactive).
Consider `[N-]=[N+]=Nc1ccccc1[C@H]1OC(c2ccc(OCCCO)cc2)=N[C@@]1(CCS(=O)(=O)c1ccccc1)C(=O)N1CCOCC1`, for which the z-score in experiment [1] is 0.412; in experiment [2], -0.0376; in [3], 0.402; in experiment [4] it was -0.655; in [5] it was -0.184; in experiment [6] it was -1.34. Besides, the z-score in experiment [7] was -0.392 (inactive); in experiment [8], -0.666; in experiment [9] it was -1.47; in experiment [10] it was -0.913 (inactive).
`O=c1cccc(-c2cccc3ccccc23)o1`: the z-score in experiment [1] is -1.07; in experiment [2], -0.893; in experiment [3], 0.0962; in [4], -1.09; in [5], -1.84; in [6] it was 0.113. Also, the z-score is 1.05 (inactive) in experiment [7], 0.608 in experiment [8], -1.07 in [9] and 0.058 (inactive) in experiment [10].
Turning to `Cc1ccc(S(=O)(=O)N2CC(C(=O)O)=CCC2c2ccccc2)cc1` (stereo not given), the z-score in experiment [1] was -0.901; in [2], 0.324; in experiment [3], -0.772; in experiment [4] it was -0.249; in experiment [5], -1.19; in experiment [6], -0.644. For the same molecule, the z-score in [7] is -2.04 (inactive); in experiment [8] it was -0.25; in experiment [9], 1.53; in [10], -0.717 (inactive).
Turning to `O=c1cccc(-c2ccc3ccccc3c2)o1`, the z-score is -0.996 in experiment [1]; -0.696 in experiment [2]; -0.644 in experiment [3]; -0.332 in experiment [4]; -0.406 in experiment [5]; -1.31 in experiment [6]. Besides, the z-score was 0.529 (inactive) in experiment [7], 0.463 in [8], -0.288 in experiment [9] and -0.223 (inactive) in experiment [10].
Take `C=C[C@@H](C)[C@@H](OC(=O)Nc1ccc(OC)cc1)c1ccc(O)c2ccccc12`: the z-score in experiment [1] was -1.24; in experiment [2] it was -0.336; in experiment [3], -1.63; in [4], -2.72; in experiment [5], -4.29; in experiment [6], -3.19. The z-score in experiment [7] is -0.425 (inactive); in experiment [8], -1.13; in experiment [9], -1.23; in [10], -0.527 (inactive).
For the molecule `C=C(COC)C(=O)CC[C@H](OC(=O)c1cccnc1)c1ccccc1OCCO`, the z-score was -0.414 in [1]; -0.751 in [2]; -1.24 in experiment [3]; -3.3 in experiment [4]; -3.76 in [5]; -0.952 in experiment [6]. The z-score in [7] was 0.0833 (inactive); in experiment [8], -0.706; in [9] it was -2.25; in experiment [10] it was 0.138 (inactive).
In the case of `CC(=O)NCCCC[C@@H]1NC(=O)[C@@H]2C[C@H](C(=O)NCc3ccc(F)cc3)[C@H](c3ccc(O)cc3)N2C1=O`, the z-score in experiment [1] is -0.484; in [2], 0.347; in [3], -0.797; in experiment [4], -1.18; in [5], -0.556; in experiment [6] it was 1.28. Moreover, the z-score in experiment [7] was 0.58 (inactive); in experiment [8], 0.0286; in [9], 0.28; in experiment [10], 0.361 (inactive).
Take `COCCn1c(C(=O)N(C)C)cc2c1C[C@H]1CN(C(=O)c3ccccc3)[C@@](Cc3ccc(F)cc3)(C(=O)OC)[C@@H]21`: the z-score in experiment [1] is 0.428; in experiment [2] it was -0.687; in [3], 0.684; in [4], -0.259; in [5] it was -0.362; in experiment [6], 0.938. In addition, the z-score in experiment [7] was -0.499 (inactive); in experiment [8], 0.172; in [9], -0.929; in [10] it was -0.774 (inactive).
As for `C=CCC(OC(C)=O)[C@@H]1[C@@H](N(Cc2cc3ccccc3o2)C(=O)c2cccc3ccccc23)c2cc(OCCCO)ccc2N1C(=O)Cc1ccc2ccccc2c1` (stereo not given in full), the z-score was 0.206 in [1]; 0.753 in experiment [2]; 0.381 in [3]; 0.791 in experiment [4]; -1.08 in experiment [5]; 2.07 in experiment [6]. The z-score was -0.858 (inactive) in [7], 0.313 in [8], -0.963 in [9] and -1.05 (inactive) in experiment [10].
For `O=C1OCCC=C[C@H]2OC34C=CCN(c5ccc6ccccc6c5)C(=O)[C@H]3N(CCCCCCO)C(=O)[C@@H]4C12` (stereo not given in full), the z-score in [1] is 0.705; in experiment [2], -0.488; in experiment [3] it was 0.461; in experiment [4], 1.1; in experiment [5], 0.734; in experiment [6], 1.3. Besides, the z-score is 0.0246 (inactive) in experiment [7], -0.00773 in experiment [8], -0.456 in experiment [9] and 0.866 (inactive) in experiment [10].
In the case of `COCCOC(=O)N1C(=O)[C@@]2(c3ccccc31)[C@H](C(=O)N1CCCCCCC1)[C@H]1C(=O)O[C@H](c3ccccc3)[C@H](c3ccccc3)N1[C@@H]2c1ccccc1OCCO`, the z-score is -0.501 in experiment [1]; 0.293 in [2]; 0.603 in [3]; -0.252 in experiment [4]; -1.84 in [5]; -0.114 in experiment [6]. Besides, the z-score was -0.226 (inactive) in experiment [7], -1.1 in experiment [8], -1.04 in [9] and -0.467 (inactive) in experiment [10].
On to `O=C1C2C=CC(C(O)c3ccc(B(O)O)cc3)N(Nc3ccc([N+](=O)[O-])cc3)C2C(=O)N1c1ccccc1` (stereo not given), for which the z-score was -2.05 in experiment [1]; -0.167 in experiment [2]; -5.4 in experiment [3]; 0.0297 in experiment [4]; -4.09 in experiment [5]; -1.66 in experiment [6]. Further, the z-score is 3.71 (inactive) in experiment [7], -0.213 in [8], -1.22 in experiment [9] and 0.0312 (inactive) in experiment [10].
For the molecule `C=C[C@H](C)[C@H](O)c1ccc(OCCO)cc1`, the z-score in experiment [1] is -0.001; in experiment [2] it was 0.557; in [3], -0.548; in experiment [4] it was 1.17; in experiment [5] it was -0.484; in [6], 0.221. The z-score in experiment [7] is -0.721 (inactive); in experiment [8], -0.238; in [9] it was -0.339; in experiment [10], -0.276 (inactive).
